Measured values as given in PubChem BioAssay (NCATS).
Several values for one entry are separate records, joined by “and”; a condition that tells them apart may be missing. Identical values can stand only once. Results filed as inconclusive are left out. Entries that show only a call come without a potency. Unmarked numbers belong to inactive results. Activity calls are given as the source filed them. The call rests on the fitted dose curve; in most records, active means well fitted inhibition curve with a large enough effect; inconclusive means small, poorly fitted or top-dose-only effect; inactive means flat fitted curve, though single readings scatter.

Experiments:
[1] = tested on: NIH3T3; test: Cytotoxic Profiling of Annotated Libraries Using Quantitative High-Throughput Screening (AID 1296008); conditions: Five cell lines viability, CellTiter-Glo ATP luminescence, 48-72 h; max response: hits give low values
Procedure, shortened: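 Cells exposed to compounds for 48 or 72 hr at 37 degrees Celsius. Viability read as ATP-coupled luminescence with CellTiter-Glo after 10 min at room temperature.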

[2] = tested on: HACAT; test: qHTS assay to identify novel small-molecules to repurpose for Merkel cell carcinoma treatment (AID 1296009); conditions: MCC and control cell lines, CellTiter-Glo viability, 72 h; at 44.8 µM (top of the series) unless noted; further: potency means the concentration at half of the fitted maximal effect
Procedure, shortened: (§1)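 Dose-response viability screen; 72 hr exposure at 37 degree celsius; CellTiter-Glo added, 10 min room temperature, luminescence read; RLUs scaled between no-cell and DMSO wells.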

[3] = tested on: HEK293T; test: as above; conditions: MCC and control cell lines, CellTiter-Glo viability, 72 h; at 44.8 µM (top of the series) unless noted
Procedure, shortened: as §1

[4] = tested on: MCC-13; test: as above; conditions: MCC and control cell lines, CellTiter-Glo viability, 72 h; series mostly up to 46 µM
Procedure, shortened: as §1

[5] = tested on: MCC-26; test: as above; conditions: MCC and control cell lines, CellTiter-Glo viability, 72 h; series mostly up to 46 µM
Procedure, shortened: as §1

[6] = tested on: MKL-1; test: as above; conditions: MCC and control cell lines, CellTiter-Glo viability, 72 h; series mostly up to 46 µM
Procedure, shortened: as §1

[7] = tested on: MKL-2; test: as above; conditions: MCC and control cell lines, CellTiter-Glo viability, 72 h; series mostly up to 46 µM
Procedure, shortened: as §1

[8] = tested on: UISO; test: as above; conditions: MCC and control cell lines, CellTiter-Glo viability, 72 h; series mostly up to 46 µM
Procedure, shortened: as §1

[9] = tested on: WaGa; test: as above; conditions: MCC and control cell lines, CellTiter-Glo viability, 72 h; series mostly up to 46 µM
Procedure, shortened: as §1

[10] = tested on: NIH3T3; test: as above; conditions: MCC and control cell lines, CellTiter-Glo viability, 72 h; at 44.8 µM (top of the series) unless noted
Procedure, shortened: as §1
Further: nearly all actives have a fitted effect of over 60% in size.

| SMILES | max response [1] | outcome [2] | outcome [3] | Potency [4] | Potency [5] | Potency [6] | Potency [7] | Potency [8] | Potency [9] | outcome [1] | outcome [10] |
| --- | --- | --- | --- | --- | --- | --- | --- | --- | --- | --- | --- |
| COc1cc(C)c(Cc2cnc(N)nc2N)cc1OC | 0.338% | inactive | inactive | inactive | inactive | inactive | inactive | inactive | inactive |  |  |
| CC1(C)CO[C@@H](CC(=O)O)CN1 | -2.92% | inactive | inactive | inactive | inactive | inactive | inactive | inactive | inactive |  |  |
| Cn1cc[nH]c1=S |  | inactive | inactive | inactive | inactive | inactive | inactive | inactive | inactive | inactive | inactive |
| CCCCOC(=O)c1ccc(O)cc1 | -12.6% | inactive | inactive | inactive | inactive | inactive | inactive | inactive | inactive |  |  |
| O=C(Oc1ccccc1C(=O)O)c1ccccc1O |  | inactive | inactive | inactive | inactive | inactive | inactive | inactive | inactive | inactive | inactive |
| NCCNCCNCCN | -1.13% | inactive | inactive | inactive | inactive | inactive | inactive | inactive | inactive |  |  |
| Nc1ccc(S(=O)(=O)Nc2ccccc2)cc1 | 3.32% | inactive | inactive | inactive | inactive | inactive | inactive | inactive | inactive |  |  |
| CC(=O)CCC(=O)O |  | inactive | inactive | inactive | inactive | inactive | inactive | inactive | inactive | inactive | inactive |
| N[C@H]1C(O)O[C@H](CO)[C@@H](O)[C@@H]1O (stereo not given in full) | -13.4% | inactive | inactive | inactive | inactive | inactive | inactive | inactive | inactive |  |  |
| CN(C)CCCO[C@@H]1[C@H]2OC(C)(C)O[C@H]2O[C@@H]1C(O)CO (stereo not given in full) | -0.499% | inactive | inactive | inactive | inactive | inactive | inactive | inactive | inactive |  |  |
| CCC(=O)Nc1ccc(O)cc1 | 0.658% | inactive | inactive | inactive | inactive | inactive | inactive | inactive | inactive |  |  |
| O=C1OC(OC(=O)c2cccnc2Nc2cccc(C(F)(F)F)c2)c2ccccc21 (stereo not given) | -3.9% | inactive | inactive | inactive | inactive | inactive | inactive | inactive | inactive |  |  |
| C[C@]12CC[C@@H]3c4ccc(O)cc4CC[C@H]3[C@@H]1CC[C@@H]2OC(=O)CCC1CCCC1 | 2.8% | inactive |  | inactive | inactive | inactive | inactive | inactive | inactive |  |  |
| CS(=O)(=O)c1ccc([C@@H](O)[C@@H](CF)NC(=O)C(Cl)Cl)cc1 | -3.77% and 0.419% | inactive |  | inactive | inactive | inactive | inactive | inactive | inactive |  |  |
| C=Cc1c(C)c2cc3[nH]c(cc4nc(cc5nc(cc1[nH]2)C(C)=C5CCC(=O)O)C(CCC(=O)O)=C4C)c(C)c3C=C | -14.7% | inactive |  | inactive | inactive | inactive | inactive | inactive | inactive |  |  |
| CN(C)CCC=C1c2ccccc2CCc2ccccc21 | -1.26% | inactive |  | inactive | inactive | inactive |  | inactive |  |  |  |
| O=C1N=C(O)CN1/N=C/c1ccc(-c2ccc([N+](=O)[O-])cc2)o1 | -4.3% | inactive |  | inactive | inactive | inactive | inactive | inactive | inactive |  |  |
| Cc1cc2c(cc1S(N)(=O)=O)S(=O)(=O)CCC2 | -4.64% | inactive | inactive | inactive | inactive | inactive | inactive | inactive | inactive |  |  |
| CN1CCN(C2Cc3ccccc3Sc3ccc(Cl)cc32)CC1 (stereo not given) | -9.64% | inactive |  | inactive | inactive | 26.6 µM (active) | 26.6 µM (active) | 23.7 µM (active) | 23.7 µM (active) |  |  |
| Nc1cc(=O)[nH]c(N)n1 | -15.9% | inactive |  | inactive | inactive | inactive | inactive | inactive | inactive |  |  |
| CCN(CC)C(=O)Nc1ccc(OCC(O)CNC(C)(C)C)c(C(C)=O)c1 (stereo not given) | -5.4% and -0.794% | inactive | inactive | inactive | inactive | inactive | inactive | inactive | inactive |  |  |
| Oc1ccc(C(O)CNCCCCCCNCC(O)c2ccc(O)c(O)c2)cc1O (stereo not given) | 0.438% | inactive | inactive | inactive | inactive | inactive | inactive | inactive | inactive |  |  |
| C#CCN(C)Cc1ccccc1 | 3.32% | inactive |  | inactive | inactive | inactive | inactive | inactive | inactive |  |  |
